# The supplement of paper PMC9334596
# In all, about 5,300 compounds were measured (“PER2::LUC luminescence relative to vehicle control”: median about 0.96, highest 2% from about 1.3 on). The sample as a whole holds a higher share of the highest values than the screen did.
# System: mPer2Luc MEF
# Test: PER2::LUC luminescence relative to vehicle control (fold of vehicle); higher = higher PER2::LUC reporter signal
# Conditions: 10 µM
# Summary of the method: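 The value is PER2::LUC luminescence expressed as fold of vehicle control. Mouse embryonic fibroblasts carrying the mPer2Luc reporter were seeded at ~3000 cells per well in 384-well plates and grown in DMEM with 10% FBS at 37 °C and 5% CO2. Compounds from commercial libraries were added at 10 μM 48 h after seeding, and luminescence was read with the ONE-Glo luciferase assay system 24 h and 30 h after treatment, followed by an alamarBlue viability assay.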
Structure (SMILES),PER2::LUC luminescence (time after treatment 24 h),PER2::LUC luminescence (time after treatment 30 h)
CN1CCC[C@@H]1c1cccnc1.Cc1ccc(C(=O)O[C@H](C(=O)O)[C@@H](OC(=O)c2ccc(C)cc2)C(=O)O)cc1,0.873,0.978
O=c1cc(-c2ccc(O)cc2)oc2cc(O[C@@H]3O[C@H](CO)[C@@H](O)[C@H](O)[C@H]3O)cc(O)c12,1.22,1.43
C[C@H](CCC(=O)NCC(=O)NCCS(=O)(=O)O)[C@H]1CC[C@H]2[C@@H]3[C@H](O)C[C@@H]4C[C@H](O)CC[C@]4(C)[C@H]3C[C@H](O)[C@]12C,0.886,0.904
CC1NC(=O)NC1=O (configuration not stated),0.946,0.877
O=C(O[C@H]1[C@H](Oc2ccccc2COC(=O)C2(O)C=CCCC2=O)O[C@H](CO)[C@@H](O)[C@@H]1O)c1ccccc1 (some centres not stated),0.824,0.676
COc1ccc(CC(=O)c2ccc(O)cc2O)cc1,1.63,1.51
O[C@@](Cc1ncc(CC2(C(F)(F)F)CC2)[nH]1)(c1ccc(-n2cccn2)cc1)C(F)(F)F,0.966,0.921
O=C1/C(=C/c2cccs2)CCC/C1=C\c1cccs1,1.5,1.67
O=C(NC[C@@H]1CN(c2ccc(N3CCOCC3=O)cc2)C(=O)O1)c1ccc(Cl)s1,0.948,0.975
COC(=O)N[C@H](C(=O)NNC[C@H](O)[C@H](Cc1ccccc1)NC(=O)[C@@H](NC(=O)OC)C(C)(C)C)C(C)(C)C,0.974,0.963
NC(=O)c1ccc2nc(-c3ccc(Oc4ccc(Cl)cc4)cc3)[nH]c2c1,1.29,1.16
CC(Cc1ccccc1)(NC(=O)CN)c1ccccc1 (racemic),0.964,1.04
O=c1ccc2cccc(O)c2[nH]1,1.06,0.957
Cc1o[nH]c(=O)c1CCC(N)C(=O)O (configuration not stated),0.959,0.829
CC(=O)N[C@H]1[C@H]([C@H](O)[C@H](O)CO)O[C@@](Oc2c[nH]c3ccc(Br)c(Cl)c23)(C(=O)O)C[C@@H]1O,1,0.967
COc1ccc(C(=O)c2ccccc2)c(O)c1,1.22,1.21

Structure (SMILES),PER2::LUC luminescence (time after treatment 24 h),PER2::LUC luminescence (time after treatment 30 h)
CN(C)CC1CCC2=C(C1=O)C(c1ccc(Cl)c(Cl)c1)C1=C(CCC(CN(C)C)C1=O)O2 (configuration not stated),1.15,1.08
COC(=O)CNC(=O)C(=O)OC,0.922,0.99
C[C@@H](O)CCCCn1c(=O)c2c(ncn2C)n(C)c1=O,0.991,0.943
Clc1cccc(COc2cncc(N3CCNCC3)n2)c1,0.246,0.301
Cn1c([N+](=O)[O-])cnc1COC(N)=O,1.15,1.27
O=C(Nc1nc2ccccc2n1CCN1CCOCC1)c1cccc([N+](=O)[O-])c1,1.36,1.18
c1ccc2[nH]c(-c3cscn3)nc2c1,1.41,1.35
O=C(O)/C(=C\c1c(C(=O)O)[nH]c2cc(Cl)cc(Cl)c12)c1ccccc1,1.4,1.34
COc1cc(/C=C/C(=O)c2ccc(O)cc2O)ccc1O,1.02,1.04
CC(C)Cc1ccc([C@@H](C)C(=O)O)cc1,0.974,0.981
Clc1ccc(Nc2nc3ccccc3c3nc(C4CCCCC4)[nH]c23)cc1Cl,0.84,0.867
COc1ccc(-c2c(O)c3c(OC)c4c(cc3oc2=O)OC(C)(C)C=C4)cc1,1.5,1.46
CC1(C)S[C@@H]2[C@H](NC(=O)COc3ccccc3)C(=O)N2[C@H]1C(=O)O,1.09,1.56
N#CC[C@H](C1CCCC1)n1cc(-c2ncnc3[nH]ccc23)cn1,0.99,1.13
N[C@@H](C(=O)N[C@@H]1C(=O)N2C(C(=O)O)=C(CSc3cn[nH]n3)CS[C@H]12)c1ccc(O)cc1,1,0.912
